# Experimental data taken from paper PMC5540273 (PLoS ONE, 2017).
# Like-named read-outs stand apart in the source and are kept apart here.
# Experiments:
# Settings in all cases: n = 1
# DAPK2 = tested on: DAPK2
# DAPK3 = tested on: DAPK3
# DCAMKL1 = tested on: T1, DCAMKL1
# T1 construct: gene DCLK1
# DCAMKL2 = tested on: T2, DCAMKL2
# T2 construct: gene DCLK2
# DCAMKL3 = tested on: T3, DCAMKL3
# T3 construct: gene DCLK3
# DDR1 = tested on: DDR1
# DDR2 = tested on: DDR2
# DLK = tested on: T4, DLK
# T4 construct: gene MAP3K12
# DMPK2 = tested on: T5, DMPK2
# T5 construct: gene CDC42BPG
# DMPK = tested on: DMPK
# DRAK1 = tested on: T6, DRAK1
# T6 construct: gene STK17A
# DRAK2 = tested on: T7, DRAK2
# T7 construct: gene STK17B
# DYRK1A = tested on: DYRK1A
# DYRK1B = tested on: DYRK1B
# DYRK2 = tested on: DYRK2
# EGFR = tested on: EGFR
# EIF2AK1 = tested on: EIF2AK1
# EPHA1 = tested on: EPHA1
# EPHA2 = tested on: EPHA2
# EPHA3 = tested on: EPHA3
# [1] = concentration: 1 μM, replicates: in singlicate
# 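Also: KINOMEscan kinase panel screen.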
structure (smiles),measurement,setting,value
COc1ccc(Nc2nccc(NCCNC(=O)Nc3ccccc3F)n2)cc1 [GSK1379901],%Inh,DAPK2; [1],0%
same,%Inh,DAPK3; [1],8%
same,%Inh,DCAMKL1; [1],15%
same,%Inh,DCAMKL2; [1],0%
same,%Inh,DCAMKL3; [1],8%
same,%Inh,DDR1; [1],11%
same,%Inh,DDR2; [1],0%
same,%Inh,DLK; [1],0%
same,%Inh,DMPK2; [1],0%
same,%Inh,DMPK; [1],0%
same,%Inh,DRAK1; [1],2%
same,%Inh,DRAK2; [1],0%
same,%Inh,DYRK1A; [1],19%
same,%Inh,DYRK1B; [1],0%
same,%Inh,DYRK2; [1],6%
same,%Inh,EGFR; [1],20%
same,%Inh,EIF2AK1; [1],10%
same,%Inh,EPHA1; [1],33%
same,%Inh,EPHA2; [1],25%
same,%Inh,EPHA3; [1],0%
Cc1ccc(NC(=O)Nc2cccc(C(F)(F)F)c2)cc1 [GSK955403],%Inh,DAPK2; 1 µM,3%
same,%Inh,DAPK3; 1 µM,24%
same,%Inh,DCAMKL1; 1 µM,0%
same,%Inh,DCAMKL2; 1 µM,0%
same,%Inh,DCAMKL3; 1 µM,13%
same,%Inh,DDR1; 1 µM,43%
same,%Inh,DDR2; 1 µM,65%
same,%Inh,DLK; 1 µM,0%
same,%Inh,DMPK2; 1 µM,0%
same,%Inh,DMPK; 1 µM,0%
same,%Inh,DRAK1; 1 µM,15%
same,%Inh,DRAK2; 1 µM,0%
same,%Inh,DYRK1A; 1 µM,0%
same,%Inh,DYRK1B; 1 µM,0%
same,%Inh,DYRK2; 1 µM,0%
same,%Inh,EGFR; 1 µM,0%
same,%Inh,EIF2AK1; 1 µM,0%
same,%Inh,EPHA1; 1 µM,17%
same,%Inh,EPHA2; 1 µM,0%
same,%Inh,EPHA3; 1 µM,0%
C[C@@H]1CCCCN1c1cc(-c2ccc3c(N)n[nH]c3c2)nc(N)n1 [GSK2258759],%Inh,DAPK2; [1],0%
same,%Inh,DAPK3; [1],19%
same,%Inh,DCAMKL1; [1],2%
same,%Inh,DCAMKL2; [1],0%
same,%Inh,DCAMKL3; [1],0%
same,%Inh,DDR1; [1],0%
same,%Inh,DDR2; [1],0%
same,%Inh,DLK; [1],21%
same,%Inh,DMPK2; [1],0%
same,%Inh,DMPK; [1],0%
same,%Inh,DRAK1; [1],96%
same,%Inh,DRAK2; [1],0%
same,%Inh,DYRK1A; [1],0%
same,%Inh,DYRK1B; [1],0%
same,%Inh,DYRK2; [1],10%
same,%Inh,EGFR; [1],18%
same,%Inh,EIF2AK1; [1],0%
same,%Inh,EPHA1; [1],8%
same,%Inh,EPHA2; [1],0%
same,%Inh,EPHA3; [1],7%
COc1ccccc1-c1ccc2c(NC(=O)C3CC3)n[nH]c2n1 [SB-711239],%Inh,DAPK2; [1],11%
same,%Inh,DAPK3; [1],3%
same,%Inh,DCAMKL1; [1],0%
same,%Inh,DCAMKL2; [1],3%
same,%Inh,DCAMKL3; [1],0%
same,%Inh,DDR1; [1],10%
same,%Inh,DDR2; [1],22%
same,%Inh,DLK; [1],5%
same,%Inh,DMPK2; [1],0%
same,%Inh,DMPK; [1],1%
same,%Inh,DRAK1; [1],5%
same,%Inh,DRAK2; [1],0%
same,%Inh,DYRK1A; [1],12%
same,%Inh,DYRK1B; [1],16%
same,%Inh,DYRK2; [1],2%
same,%Inh,EGFR; [1],2%
same,%Inh,EIF2AK1; [1],0%
same,%Inh,EPHA1; [1],0%
same,%Inh,EPHA2; [1],18%
same,%Inh,EPHA3; [1],0%
CCCc1ccc(S(=O)(=O)NC2CCN(c3ccnc(Nc4ccc(F)cc4)n3)C2)cc1 (centres unmarked) [GSK1379715],%Inh,DAPK2; [1],0%
same,%Inh,DAPK3; [1],7%
same,%Inh,DCAMKL1; [1],10%
same,%Inh,DCAMKL2; [1],0%
same,%Inh,DCAMKL3; [1],0%
same,%Inh,DDR1; [1],0%
same,%Inh,DDR2; [1],7%
same,%Inh,DLK; [1],0%
same,%Inh,DMPK2; [1],0%
same,%Inh,DMPK; [1],0%
same,%Inh,DRAK1; [1],0%
same,%Inh,DRAK2; [1],0%
same,%Inh,DYRK1A; [1],23%
same,%Inh,DYRK1B; [1],0%
same,%Inh,DYRK2; [1],0%
same,%Inh,EGFR; [1],0%
same,%Inh,EIF2AK1; [1],12%
same,%Inh,EPHA1; [1],8%
same,%Inh,EPHA2; [1],12%
same,%Inh,EPHA3; [1],0%
NC(=O)c1nnc2ccccc2c1N,%Inh,DAPK2; [1],10%
same,%Inh,DAPK3; [1],6%
same,%Inh,DCAMKL1; [1],9%
same,%Inh,DCAMKL2; [1],30%
same,%Inh,DCAMKL3; [1],0%
same,%Inh,DDR1; [1],0%
same,%Inh,DDR2; [1],11%
same,%Inh,DLK; [1],18%
same,%Inh,DMPK2; [1],0%
same,%Inh,DMPK; [1],0%
same,%Inh,DRAK1; [1],41%
same,%Inh,DRAK2; [1],33%
same,%Inh,DYRK1A; [1],29%
same,%Inh,DYRK1B; [1],16%
same,%Inh,DYRK2; [1],39%
same,%Inh,EGFR; [1],0%
same,%Inh,EIF2AK1; [1],0%
same,%Inh,EPHA1; [1],14%
same,%Inh,EPHA2; [1],10%
same,%Inh,EPHA3; [1],0%
O=c1cc(N2CCOCC2)nc2n(Cc3cccc(Cl)c3Cl)ccn12 [GSK2286295],%Inh,DAPK2; [1],7%
same,%Inh,DAPK3; [1],15%
same,%Inh,DCAMKL1; [1],5%
same,%Inh,DCAMKL2; [1],0%
same,%Inh,DCAMKL3; [1],20%
same,%Inh,DDR1; [1],0%
same,%Inh,DDR2; [1],0%
same,%Inh,DLK; [1],0%
same,%Inh,DMPK2; [1],0%
same,%Inh,DMPK; [1],3%
same,%Inh,DRAK1; [1],0%
same,%Inh,DRAK2; [1],0%
same,%Inh,DYRK1A; [1],14%
same,%Inh,DYRK1B; [1],30%
same,%Inh,DYRK2; [1],21%
same,%Inh,EGFR; [1],20%
same,%Inh,EIF2AK1; [1],0%
same,%Inh,EPHA1; [1],0%
same,%Inh,EPHA2; [1],4%
same,%Inh,EPHA3; [1],18%
CN1C(=O)C(Nc2ccc(Cl)c(C(=O)O)c2)=C(c2ccc(Cl)cc2)C1=O [SB-404290],%Inh,DAPK2; [1],9%
same,%Inh,DAPK3; [1],14%
same,%Inh,DCAMKL1; [1],0%
same,%Inh,DCAMKL2; [1],6%
same,%Inh,DCAMKL3; [1],10%
same,%Inh,DDR1; [1],0%
same,%Inh,DDR2; [1],0%
same,%Inh,DLK; [1],0%
same,%Inh,DMPK2; [1],0%
same,%Inh,DMPK; [1],0%
same,%Inh,DRAK1; [1],0%
same,%Inh,DRAK2; [1],0%
same,%Inh,DYRK1A; [1],2%
same,%Inh,DYRK1B; [1],0%
same,%Inh,DYRK2; [1],0%
same,%Inh,EGFR; [1],0%
same,%Inh,EIF2AK1; [1],0%
same,%Inh,EPHA1; [1],5%
same,%Inh,EPHA2; [1],0%
same,%Inh,EPHA3; [1],18%
Cc1ccc(NC(=O)Nc2cc(C(C)(C)C)nn2-c2ccccc2)cc1 [GSK1014915],%Inh,DAPK2; [1],0%
same,%Inh,DAPK3; [1],18%
same,%Inh,DCAMKL1; [1],2%
same,%Inh,DCAMKL2; [1],25%
same,%Inh,DCAMKL3; [1],5%
same,%Inh,DDR1; [1],90.7%
same,%Inh,DDR2; [1],88%
same,%Inh,DLK; [1],18%
same,%Inh,DMPK2; [1],0%
same,%Inh,DMPK; [1],3%
same,%Inh,DRAK1; [1],0%
same,%Inh,DRAK2; [1],1%
same,%Inh,DYRK1A; [1],33%
same,%Inh,DYRK1B; [1],11%
same,%Inh,DYRK2; [1],3%
same,%Inh,EGFR; [1],38%
same,%Inh,EIF2AK1; [1],0%
same,%Inh,EPHA1; [1],7%
same,%Inh,EPHA2; [1],7%
same,%Inh,EPHA3; [1],0%
Cc1c(O)cccc1Nc1ccnc2ccc(C(F)(F)F)cc12.Cl [GW466413],%Inh,DAPK2; [1],0%
same,%Inh,DAPK3; [1],0%
same,%Inh,DCAMKL1; [1],0%
same,%Inh,DCAMKL2; [1],0%
same,%Inh,DCAMKL3; [1],0%
same,%Inh,DDR1; [1],16%
same,%Inh,DDR2; [1],24%
same,%Inh,DLK; [1],43%
same,%Inh,DMPK2; [1],0%
same,%Inh,DMPK; [1],0%
same,%Inh,DRAK1; [1],14%
same,%Inh,DRAK2; [1],0%
same,%Inh,DYRK1A; [1],29%
same,%Inh,DYRK1B; [1],0%
same,%Inh,DYRK2; [1],0%
same,%Inh,EGFR; [1],28%
same,%Inh,EIF2AK1; [1],0%
same,%Inh,EPHA1; [1],77%
same,%Inh,EPHA2; [1],11%
same,%Inh,EPHA3; [1],3%
